PubChem BioAssay (EPA / NIEHS)
Results filed as inconclusive are left out. Active and inactive are the calls of the source. How the source made its calls: active means hit-call score of the fitted dose curve at least 0.9, where 1 is the maximum; inconclusive means response in the unintended direction; inactive means score below 0.9.

read-out: Glyceraldehyde-3-phosphate dehydrogenase (Homo sapiens) (UniProt P04406); assay: CLD_GAPDH_6hr: CellzDirect (CLD) Gene Expression Assay for Baseline Control (Glyceraldehyde 3-phosphate dehydrogenase) at 6 hours (AID 2283681)
Description: CLD_6hr is a cell-based, multiplexed-readout assay that uses hepatocyte, a human liver primary cell, with measurements taken at 6 hours after chemical dosing in a 96-well plate.CLD_GAPDH_6hr is one of 16 assay component(s) measured or calculated from the CLD_6hr assay. It is designed to make measurements of mRNA induction, a form of inducible reporter, as detected with chemiluminescence signals by Quantitative Nuclease Protection Assay (qNPA) technology.Data from the assay component CLD_GAPDH_6hr was analyzed at the endpoint, CLD_GAPDH_6hr, in the positive analysis fitting direction relative to DMSO as the negative control and baseline of activity. Using a type of inducible reporter, gain-of-signal activity can be used to understand changes in the reporter gene as they relate to the gene GAPDH. Furthermore, this assay endpoint can be referred to as a secondary readout, because this assay has produced multiple assay endpoints where this one serves a background control function. To generalize the intended target to other relatable targets, this assay endpoint is annotated to the background measurement intended target family, where subfamily is baseline control.
Human hepatocyte cultures were treated daily for two consecutive days with fresh dosing solutions containing appropriate concentrations of the 320 ToxCast chemicals (chemical identities were blinded to CellzDirect and other ToxCast collaborators), vehicle control (0.2% DMSO), and positive control inducers as summarized in Table 1. Due to the large number of treatment groups and chemicals examined, the ToxCast chemicals were divided into two groups (spanning two independent cultures of hepatocytes from separate donor preparations (Hu778: ToxCast plates 1 and 2; Hu776: ToxCast plates 3 and 4). Each preparation of human hepatocyte cultures was treated with respective vehicle control, medium only control, set of six positive controls/reference chemicals for the five hepatic receptor pathways, and a subset of eight of the ToxCast chemicals (indoxacarb, pyrithiobac-sodium, norflurazon, cyhalofop-butyl, methomyl, thiram, acetochlor, and propiconazole). These replicate data, coupled with internal replicates designed within the blinded ToxCast chemical library, provided additional data to evaluate interindividual differences between hepatocyte preparations and their potential impact on chemical profiles.Cell morphology and integrity were evaluated using phase-contrast microscopy as an indicator of hepatocyte cell health (Tyson & Green, 1987). Cultures for each treatment group (i.e., media, vehicle [0.2% DMSO], positive control inducers [multiple concentrations], and the ToxCast chemicals [multiple concentrations]) were observed and cell morphology was assessed relative to vehicle control cultures at each harvest time point (0, 6, 24, or 48 h). […] Images were evaluated at the conclusion of the study to assess changes in cell integrity and account for the effects of chemical exposure on uncharacteristic changes in concentration-dependent gene expression profiles. The results from these determinations of apparent cytotoxicity were annotated (yes/no) alongside the corresponding qNPA data for reference.At the conclusion of each treatment period, hepatocyte cultures (96-well) were washed with 1 volume of HBSS, lysed by addition of 25 ul ArrayPlate lysis buffer (HTG, Tucson, AZ), and 70 ul/well of Denaturation Oil, denatured by incubation at 95C for 10 min, and frozen at approximately -70C until analysis by nuclease protection assay (qNPA) (Roberts et al., 2007). For qNPA analysis, cell lysates were thawed at 50C for approximately 30 min, qNPA probes were added, and samples were incubated at 95C for 10 min to begin the detection process by denaturing the target RNA, dissociating the duplexes and secondary structure hybridization. At the conclusion of the hybridization period, S1 nuclease reagent was added to each sample to digest all nonprotected nucleotides at 50C for 60-90 min. […]

Chain of Glyceraldehyde-3-phosphate dehydrogenase (Homo sapiens) (P04406 whole entry, looked up): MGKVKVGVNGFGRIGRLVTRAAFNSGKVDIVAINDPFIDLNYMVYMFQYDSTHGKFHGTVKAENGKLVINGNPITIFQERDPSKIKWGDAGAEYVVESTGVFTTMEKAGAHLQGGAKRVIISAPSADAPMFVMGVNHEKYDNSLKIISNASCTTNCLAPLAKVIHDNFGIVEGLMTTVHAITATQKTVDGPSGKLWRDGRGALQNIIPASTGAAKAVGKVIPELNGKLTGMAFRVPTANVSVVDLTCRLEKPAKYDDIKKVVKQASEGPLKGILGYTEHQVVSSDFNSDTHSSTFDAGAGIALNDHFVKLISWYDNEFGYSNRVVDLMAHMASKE

SMILES | outcome
CNC(=O)CSP(=S)(OC)OC | inactive
O=[N+]([O-])c1c(Cl)c(Cl)c(Cl)c(Cl)c1Cl | inactive
CCC(C)(C)C(=O)OC1=C(c2ccc(Cl)cc2Cl)C(=O)OC12CCCCC2 | inactive
OCCOc1ccccc1 | inactive
COc1cc(OC)nc(NC(=O)NS(=O)(=O)c2cc(NC=O)ccc2C(=O)N(C)C)n1 | inactive
O=C(O)COc1ccc(Cl)cc1Cl | inactive
CN1CSC(=S)N(C)C1 | inactive
CNC(=O)Oc1cccc(N=CN(C)C)c1 | inactive
O=S1OCC2C(CO1)C1(Cl)C(Cl)=C(Cl)C2(Cl)C1(Cl)Cl (stereo not drawn) | inactive
O=C(O)C(F)(F)C(F)(F)C(F)(F)C(F)(F)C(F)(F)C(F)(F)C(F)(F)F | inactive
[2H]C1([2H])[n+]2ccccc2-c2cccc[n+]2C1([2H])[2H] | inactive
CC1(C)C(C=C(Cl)Cl)C1C(=O)OC(C#N)c1ccc(F)c(Oc2ccccc2)c1 (stereo not drawn) | inactive
COC(=O)c1ccccc1S(=O)(=O)NC(=O)N(C)c1nc(C)nc(OC)n1 | inactive
COC(=O)c1ccccc1S(=O)(=O)NC(=O)Nc1nc(C)nc(OC)n1 | inactive
COP(=O)(OC)OC=C(Cl)Cl | inactive
Oc1cc(Cl)ccc1Oc1ccc(Cl)cc1Cl | inactive
Cc1cc(C)nc(NC(=O)NS(=O)(=O)c2ccccc2C(=O)OC2COC2)n1 | inactive

SMILES | outcome
Oc1ccc(Cl)cc1Cc1ccccc1 | inactive
Clc1ccccc1-c1nnc(-c2ccccc2Cl)nn1 | inactive
N#CN | inactive
CNC(=O)Oc1ccccc1OC(C)C | inactive
CC(C)(C)C(O)/C(=C\c1ccc(Cl)cc1Cl)n1cncn1 (stereo not drawn) | inactive
CCS(=O)(=O)c1cccnc1S(=O)(=O)NC(=O)Nc1nc(OC)cc(OC)n1 | inactive
CC(C)(C)C(O)C(Oc1ccc(Cl)cc1)n1cncn1 (stereo not drawn) | inactive
C[C@H]1[C@H](c2ccc(Cl)cc2)SC(=O)N1C(=O)NC1CCCCC1 | inactive
CC[C@H](C)[C@H]1O[C@]2(C=C[C@@H]1C)C[C@@H]1C[C@@H](C/C=C(\C)[C@@H](O[C@H]3C[C@H](OC)[C@@H](O[C@H]4C[C@H](OC)[C@@H](O)[C@H](C)O4)[C@H](C)O3)[C@@H](C)/C=C/C=C3\CO[C@@H]4[C@H](O)C(C)=C[C@@H](C(=O)O1)[C@]34O)O2 (tested in a mixture with another compound) | inactive
O=C(O)CCCOc1ccc(Cl)cc1Cl | inactive
CCOCN(C(=O)CCl)c1c(C)cccc1CC | inactive
CCCN(CCOc1c(Cl)cc(Cl)cc1Cl)C(=O)n1ccnc1 | inactive
CCOc1nc(NC)nc(NC(=O)NS(=O)(=O)c2ccccc2C(=O)OC)n1 | inactive
CC(C)N(C(=O)COc1nnc(C(F)(F)F)s1)c1ccc(F)cc1 | inactive
O=C1c2ccccc2C(=O)N1SC(Cl)(Cl)Cl | inactive
O=[N+]([O-])/N=C1\NCCN1Cc1ccc(Cl)nc1 | inactive
